What all share (settings): concentration: 10 µM; 24 h
The test system of assay [1] is HCC1569. Kind of assay: cell number relative to DMSO (% of DMSO); higher = more cells (less growth inhibition / toxicity). A digest of the protocol: (§1)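 For HCC1569 and TDF cells, compounds at 10 µM were applied for 24 h at 37 °C in triplicate in 384-well plates. Cells were fixed in 3.7% formaldehyde, stained for H1.0 and with DAPI, and imaged at ×10 over six fields per well. The endpoint, H1.0 nuclear intensity or cell number, is shown as percent of the plate control using the median of replicates. Positional effects were smoothed for HCC1569 only.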

In assay [2] the test system is TDF. Described as above. A digest of the protocol: as §1
For assay [3], the system named is TDF. Kind of assay: H1.0 immunofluorescence intensity relative to DMSO (% of DMSO); higher = stronger H1.0 induction, active = 120 or more. A digest of the protocol:
as §1

Assay [4] concerns HCC1569. In words: H1.0 immunofluorescence intensity relative to DMSO (% of DMSO); higher = stronger H1.0 induction, active = 140 or more. The method, boiled down: as §1

SMILES strings stand for the structures. ± gives the standard deviation of the averaged measurements.
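For H1.0 immunofluorescence intensity relative to DMSO in this document: TDF is a line of transformed human dermal fibroblasts of mesenchymal origin.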
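For cell number relative to DMSO in this document: TDF denotes transformed human dermal fibroblasts of mesenchymal origin.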

Turning to `CC1(O)CC23CC(O)C4(O)C(CC(O)C4(C)C)C(C)(O)C2CCC1C3O` (stereo not given) [Grayanotoxin III], the figures for the cell number in assay [1] and in assay [2] were 99.6 and 102, respectively. Further, the figures for the H1.0 immunofluorescence intensity in assay [3] and in assay [4] were 91.9 (inactive) and 88.2 (inactive), respectively.

As to `CC12CCC3C(CCC4=C(O)C(=O)CCC43C)C1CCC2=O` (stereo not given) [Formestane], the cell number came out at 105 in assay [1] and 98.1 in assay [2]. Also, the figures for the H1.0 immunofluorescence intensity in assay [3] and in assay [4] were 98.3 (inactive) and 111 (inactive), respectively.

For the compound `Cl.OCC1C(O)C(O)C2C(O)CCN12` (stereo not given), the cell number amounted to 101 in assay [1] and 111 in assay [2]. Further, the H1.0 immunofluorescence intensity in assay [3] was 97 (inactive); in assay [4] it was 97.5 (inactive).

With `CCCN1CCCC(c2cccc(O)c2)C1.Cl` (stereo not drawn) [S(-)-3PPP hydrochloride], the cell number amounted to 99.1 in assay [1] and 110 in assay [2]. Moreover, the H1.0 immunofluorescence intensity in assay [3] was 94.8 (inactive); in assay [4], 104 (inactive).

`Cc1[nH]c2ccc(Cl)cc2c1C1=CCNCC1.Cl`: the cell number in assay [1] came to 99.8; in assay [2] it was 93.5. In addition, the H1.0 immunofluorescence intensity in assay [3] was 107 (inactive); in assay [4], 120 (inactive).

In the case of `CC(C)CC1C(=O)N2CCCC2C2(O)OC(NC(=O)C3C=C4c5cccc6[nH]c(Br)c(c56)CC4N(C)C3)(C(C)C)C(=O)N12.CS(=O)(=O)O` (stereo not given) [Bromocriptine mesylate], the values for the cell number in assay [1] and in assay [2] were 99.5 ± 2.3 and 102.8 ± 0.3, respectively. In addition, the H1.0 immunofluorescence intensity in assay [3] is 94.1 (inactive); in assay [4], 102 (inactive).

As for `Cc1o[nH]c(=O)c1CC(N)C(=O)O` (racemic), the values for the cell number in assay [1] and in assay [2] were 103 and 101, respectively. Moreover, the figures for the H1.0 immunofluorescence intensity in assay [3] and in assay [4] were 96.3 (inactive) and 87.9 (inactive), respectively.

`CC(C)C1CNC(C(=O)O)C1CC(=O)O` (stereo not given) [Dihydrokainic acid]: the results for the cell number in assay [1] and in assay [2] were 102 and 116, respectively. In addition, the H1.0 immunofluorescence intensity in assay [3] was 89.2 (inactive); in assay [4], 88.7 (inactive).

In the case of `COC1=CC(=O)OC(C=Cc2ccc3c(c2)OCO3)C1` (stereo not given) [Methysticin], the cell number in assay [1] and in assay [2] was 106 each time. Also, the H1.0 immunofluorescence intensity in assay [3] was 90.6 (inactive); in assay [4], 89 (inactive).

Turning to `CC12CCC3C(CCC4=CC(=O)CCC43C)C1CCC2=O` (stereo not given) [4-Androstene-3,17-dione], the cell number in assay [1] amounted to 95.3; in assay [2], 113. Moreover, the results for the H1.0 immunofluorescence intensity in assay [3] and in assay [4] were 101 (inactive) and 90 (inactive), respectively.

On to `CN1CCC23CCCCC2C1Cc1ccc(O)cc13.O=C(O)C(O)C(O)C(=O)O` [Dextrorphan D-tartrate], for which the cell number in assay [1] was found to be 103; in assay [2], 105. For the same compound, the H1.0 immunofluorescence intensity in assay [3] was 93.1 (inactive); in assay [4], 89.2 (inactive).

`CC(C)(OO)c1ccccc1` [Cumene hydroperoxide]: the cell number in assay [1] turned out to be 101; in assay [2] it was 113. Further, the H1.0 immunofluorescence intensity is 105 (inactive) in assay [3] and 99.6 (inactive) in assay [4].

In the case of `CN1C2CCC1CC(OC(=O)C(CO)c1ccccc1)C2` (stereo not given) [Atropine], the cell number amounted to 104 in assay [1] and 110 in assay [2]. Also, the values for the H1.0 immunofluorescence intensity in assay [3] and in assay [4] were 93.7 (inactive) and 107 (inactive), respectively.

Take `Oc1ccc2c3c1OC1C(O)CCC4(O)C(C2)N(CC2CCC2)CCC314` (stereo not given) [Nalbuphine]: the cell number in assay [1] and in assay [2] was 105 in each case. The H1.0 immunofluorescence intensity in assay [3] is 89.2 (inactive); in assay [4], 104 (inactive).

Regarding `Br.CCCN(CCC)C1CCc2ccc(O)cc2C1` (stereo not drawn) [R-(+)-7-Hydroxy-DPAT hydrobromide], the cell number was 99.8 in assay [1] and 110 in assay [2]. Besides, the H1.0 immunofluorescence intensity in assay [3] was 103 (inactive); in assay [4], 101 (inactive).

As for `CN(C)C1C(=O)C(C(N)=O)=C(O)C2(O)C(=O)C3=C(O)c4c(O)cccc4C(C)(O)C3CC12` (stereo not given) [Tetracycline], the cell number is 104 in assay [1] and 109 in assay [2]. Moreover, the H1.0 immunofluorescence intensity in assay [3] was 101 (inactive); in assay [4], 95.2 (inactive).

`Br.CN1C2CC(OC(=O)C(CO)c3ccccc3)CC1C(O)C2` (stereo not given) [Anisodamine]: the cell number in assay [1] worked out at 104; in assay [2], 102. For the same compound, the H1.0 immunofluorescence intensity in assay [3] is 101 (inactive); in assay [4] it was 94.6 (inactive).

Take `O=[N+]([O-])C=Cc1ccc2c(c1)OCO2` [Syk Inhibitor III]: the cell number in assay [1] was determined as 37.1; in assay [2], 33.2. Further, the H1.0 immunofluorescence intensity in assay [3] was 122 (active); in assay [4], 99.6 (inactive).

For the compound `CC1CN(C2CCC(C#N)(c3ccc(F)cc3)CC2)CCC1(C(=O)O)c1ccccc1.Cl` (stereo not given) [Levocabastine.HCl], the cell number in assay [1] came to 102; in assay [2] it was 103. For the same compound, the H1.0 immunofluorescence intensity in assay [3] is 102 (inactive); in assay [4], 115 (inactive).

As to `CCS(=O)(=O)Nc1cccc(C(=C2CCCCC2)c2cnc[nH]2)c1`, the cell number in assay [1] was found to be 99.6; in assay [2], 101. Further, the H1.0 immunofluorescence intensity in assay [3] is 94.6 (inactive); in assay [4], 92.5 (inactive).

On to `CCCn1c(=O)c2[nH]c(C3CCCC3)nc2n(CCCOC(=O)c2ccc(S(=O)(=O)F)cc2)c1=O`, for which the cell number in assay [1] was 99.7; in assay [2] it was 110. In addition, the H1.0 immunofluorescence intensity in assay [3] is 90.1 (inactive); in assay [4], 77.2 (inactive).

In the case of `COC(=O)C(N)CCCN=C(N)N[N+](=O)[O-].Cl` [NG-Nitro-L-arginine methyl ester hydrochloride], the cell number in assay [1] turned out to be 103; in assay [2], 109. Besides, the figures for the H1.0 immunofluorescence intensity in assay [3] and in assay [4] were 89.9 (inactive) and 92.5 (inactive), respectively.

As for `Br.NCc1cc(=O)[nH]o1` [Muscimol hydrobromide], the cell number in assay [1] amounted to 103; in assay [2], 119. Also, the H1.0 immunofluorescence intensity in assay [3] is 89.5 (inactive); in assay [4], 91 (inactive).

As to `C=CCN1CC(C(=O)N(CCCN(C)C)C(=O)NCC)CC2c3cccc4[nH]cc(c34)CC21` (stereo not given) [Cabergoline], the cell number in assay [1] turned out to be 109; in assay [2] it was 102. Moreover, the H1.0 immunofluorescence intensity in assay [3] is 96.1 (inactive); in assay [4] it was 102 (inactive).

On to `COc1cccc(C2(O)CCCCC2CN(C)C)c1` (stereo not given) [Tramadol], for which the cell number in assay [1] amounted to 100; in assay [2], 97.7. Moreover, the H1.0 immunofluorescence intensity is 99.3 (inactive) in assay [3] and 109 (inactive) in assay [4].

These data come from the supplement of paper PMC7156485.
